About 8,800 targets were measured; listed, in parts, are those with a hit and a random draw of the rest. About 0.5% of all pairs of compound and target were hits.
Key:
Experiment in all cases: log2 fold change, soluble protein after heating vs DMSO (PISA); higher = thermal stabilisation; K562 lysate, 10 uM; active = over 0.2 and 3.5 SD of the protein, either way, in both replicates (recomputed)
[1] = compound: CN1CC[C@H](c2c(O)cc(O)c3c(=O)cc(-c4ccccc4Cl)oc23)[C@H](O)C1 [alvocidib]
Method in brief: (§1)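 K562 pellets were dounce-homogenised in PBS pH 7.4 with 1 mM MgCl2, and the crude extract at 1 mg/mL protein was treated with 10 μM compound for 30 min. Aliquots were heated for 3 min across 48°C-58°C, pooled, and brought to 0.5% NP-40 at 4°C; soluble protein was the supernatant after 21,000xg for 90 min. Soluble protein was quantified by TMTpro 16plex LC-MS/MS with channel sums equalised, and reported as log2 fold change in thermal stability against DMSO controls, with values from duplicates.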

[2] = compound: CN1CCc2c(c3ccccc3n2Cc2ccc(C(=O)NO)cc2)C1 [Tubastatin A]
Method in brief: as §1

[3] = compound: CNC(=O)C1=CC=CC=C1NC2=NC(=NC=C2Cl)NC3=C(C=C(C=C3)N4CCOCC4)OC
Method in brief: as §1

[4] = compound: CNC(=O)c1ccc(Nc2ncc(C(F)(F)F)c(NCc3nccnc3N(C)S(C)(=O)=O)n2)cc1 [defactinib]
Method in brief: as §1

[5] = compound: CNc1nc(-c2ccc3c(N)n[nH]c3c2)cc(N2C[C@@H](C(=O)NC3CCCCC3)CC[C@H]2C)n1
Method in brief: as §1

[6] = compound: COC(=O)N[C@@H](C)CNc1nccc(-c2cn(C(C)C)nc2-c2cc(Cl)cc(NS(C)(=O)=O)c2F)n1 [encorafenib]
Method in brief: as §1

[7] = compound: COC(=O)[C@H](CCSC)NC(=O)C1=C(C=C(C=C1)NC[C@H](CS)N)C2=CC=CC=C2
Method in brief: as §1

[8] = compound: COc1cc(Nc2ncc3c(n2)-c2ccc(Cl)cc2C(c2c(F)cccc2OC)=NC3)ccc1C(=O)O [alisertib]
Method in brief: as §1

[9] = compound: COc1cc2nc(-c3cc(F)ccc3O)nc(N[C@@H]3CNC[C@H]3C(C)(C)O)c2cc1OC
Method in brief: as §1

[10] = compound: COc1cc2ncnc(Nc3ccc(F)c(Cl)c3)c2cc1OCCCN1CCOCC1 [gefitinib]
Method in brief: as §1

Measured: log2 fold change

TMEM263 (UniProt Q8WUH6)
inactive: [1] 0.013 | [2] 0.266 | [3] 0.116 | [4] 0.213 | [5] -0.013 | [6] 0.285 | [7] 0.154 | [8] 0.202 | [9] 0.398 | [10] 0.222

TUBE1 (UniProt Q9UJT0)
UniProt Q9UJT0, sequence (Q9UJT0 whole entry, looked up): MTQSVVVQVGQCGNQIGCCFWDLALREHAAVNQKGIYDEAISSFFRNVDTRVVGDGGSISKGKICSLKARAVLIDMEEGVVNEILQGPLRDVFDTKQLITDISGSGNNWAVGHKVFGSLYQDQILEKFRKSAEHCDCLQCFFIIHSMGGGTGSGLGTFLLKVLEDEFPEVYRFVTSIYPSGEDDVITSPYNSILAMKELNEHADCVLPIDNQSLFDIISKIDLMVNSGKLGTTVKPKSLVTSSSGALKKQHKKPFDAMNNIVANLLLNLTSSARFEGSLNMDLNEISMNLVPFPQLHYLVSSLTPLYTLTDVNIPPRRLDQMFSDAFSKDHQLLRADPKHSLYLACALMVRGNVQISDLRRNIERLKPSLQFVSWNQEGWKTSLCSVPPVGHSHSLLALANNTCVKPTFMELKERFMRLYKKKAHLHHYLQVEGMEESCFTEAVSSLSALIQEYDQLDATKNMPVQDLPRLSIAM
inactive: [1] 0.06 | [2] -0.001 | [3] 0.062 | [4] 0.107 | [5] -0.027 | [6] 0.036 | [7] -0.108 | [8] 0.052 | [9] -0.009 | [10] -0.005

UBIAD1 (UniProt Q9Y5Z9)
inactive: [1] -0.016 | [2] 0.025 | [3] 0.008 | [4] 0.031 | [5] 0.157 | [6] 0.067 | [7] -0.102 | [8] 0.112 | [9] -0.061 | [10] -0.048

UBL5 (UniProt Q9BZL1)
UniProt Q9BZL1, sequence (Q9BZL1 whole entry, looked up): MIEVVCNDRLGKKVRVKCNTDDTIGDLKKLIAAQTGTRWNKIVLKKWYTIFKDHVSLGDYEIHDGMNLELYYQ
inactive: [1] -0.117 | [2] 0.023 | [3] -0.048 | [4] 0.041 | [5] -0.045 | [6] -0.012 | [7] -0.06 | [8] 0.039 | [10] -0.141

TUBB6 (UniProt K7ES63)
inactive: [1] -0.11 | [2] -0.021 | [3] 0.111 | [4] -0.018 | [6] 0.024 | [7] 0.125 | [8] 0.055 | [9] -0.051 | [10] 0.165

UBTF (UniProt P17480)
UniProt P17480, sequence (P17480 whole entry, looked up): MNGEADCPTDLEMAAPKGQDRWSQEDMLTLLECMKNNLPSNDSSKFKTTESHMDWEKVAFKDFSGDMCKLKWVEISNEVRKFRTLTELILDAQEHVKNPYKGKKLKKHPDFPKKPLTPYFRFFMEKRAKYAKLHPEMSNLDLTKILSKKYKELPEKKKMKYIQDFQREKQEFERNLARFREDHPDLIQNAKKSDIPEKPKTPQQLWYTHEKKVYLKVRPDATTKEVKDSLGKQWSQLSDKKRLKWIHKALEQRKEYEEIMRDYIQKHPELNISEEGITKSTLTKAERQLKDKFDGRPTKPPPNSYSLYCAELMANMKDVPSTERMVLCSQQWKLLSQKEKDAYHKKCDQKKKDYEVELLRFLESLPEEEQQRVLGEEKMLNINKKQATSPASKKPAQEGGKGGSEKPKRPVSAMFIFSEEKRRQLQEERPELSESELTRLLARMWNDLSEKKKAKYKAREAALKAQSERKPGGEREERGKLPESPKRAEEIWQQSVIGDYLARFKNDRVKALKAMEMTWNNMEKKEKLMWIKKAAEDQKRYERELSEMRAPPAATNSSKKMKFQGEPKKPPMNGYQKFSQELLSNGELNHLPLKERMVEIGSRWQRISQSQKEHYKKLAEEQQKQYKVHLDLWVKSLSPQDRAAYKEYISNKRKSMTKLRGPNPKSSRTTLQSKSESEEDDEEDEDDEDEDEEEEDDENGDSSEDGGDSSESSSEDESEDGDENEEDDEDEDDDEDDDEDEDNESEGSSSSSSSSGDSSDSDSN
inactive: [1] 0.026 | [2] -0.135 | [3] -0.008 | [4] 0.007 | [5] 0.004 | [6] -0.002 | [7] 0.073 | [8] 0.055 | [9] -0.018 | [10] 0.045

TBC1D20 isoform 3 (UniProt Q96BZ9)
inactive: [1] -0.011 | [2] -0.131 | [3] -0.017 | [4] 0.166 | [5] 0.109 | [6] 0.037 | [7] -0.047 | [9] -0.021

UBXN2B (UniProt Q14CS0)
UniProt Q14CS0, sequence (Q14CS0 whole entry, looked up): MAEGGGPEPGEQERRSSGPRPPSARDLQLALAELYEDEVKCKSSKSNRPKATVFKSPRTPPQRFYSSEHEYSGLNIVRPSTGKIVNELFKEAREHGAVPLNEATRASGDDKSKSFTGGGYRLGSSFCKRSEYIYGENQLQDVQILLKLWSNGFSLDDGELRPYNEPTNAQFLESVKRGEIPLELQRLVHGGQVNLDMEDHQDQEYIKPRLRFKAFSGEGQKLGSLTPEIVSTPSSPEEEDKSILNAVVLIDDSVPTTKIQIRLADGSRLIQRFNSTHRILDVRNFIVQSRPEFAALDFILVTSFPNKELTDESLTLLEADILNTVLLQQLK
inactive: [1] -0.123 | [2] -0.001 | [3] -0.046 | [4] 0.07 | [5] -0.018 | [6] -0.037 | [7] 0.069 | [8] 0.174 | [9] -0.114 | [10] 0.008

TUBB4B (UniProt P68371)
inactive: [1] 0.032 | [2] -0.017 | [3] 0.024 | [4] 0.018 | [5] -0.039 | [6] -0.03 | [7] 0.067 | [8] 0.019 | [9] -0.013 | [10] -0.028

TTI1 (UniProt O43156)
inactive: [1] 0 | [2] -0.163 | [3] 0.015 | [4] 0.022 | [5] -0.035 | [6] 0.022 | [7] 0.026 | [8] -0.013 | [9] -0.011 | [10] -0.016

TUBB4A (UniProt M0QYM7)
inactive: [1] -0.158 | [2] -0.007 | [3] -0.109 | [4] -0.115 | [6] 0.009 | [7] 0.053 | [8] -0.025 | [9] 0.042 | [10] -0.076

TRMT12 (UniProt Q53H54)
inactive: [1] -0.022 | [2] -0.106 | [3] -0.113 | [4] -0.058 | [5] 0.007 | [6] 0.041 | [7] 0.088 | [8] -0.031 | [9] 0.018 | [10] 0.123

UBE2H (UniProt P62256)
inactive: [1] 0.11 | [2] 0.076 | [3] -0.03 | [4] 0.025 | [5] -0.061 | [6] 0.001 | [7] -0.01 | [8] 0.004 | [9] -0.029 | [10] 0.044

TRIP13 (UniProt Q15645)
inactive: [1] 0.018 | [2] -0.159 | [3] 0.014 | [4] 0.07 | [5] -0.049 | [6] 0.03 | [7] 0.114 | [8] 0 | [9] 0.014 | [10] -0.036

TFAP4 (UniProt Q01664)
UniProt Q01664, sequence (Q01664 whole entry, looked up): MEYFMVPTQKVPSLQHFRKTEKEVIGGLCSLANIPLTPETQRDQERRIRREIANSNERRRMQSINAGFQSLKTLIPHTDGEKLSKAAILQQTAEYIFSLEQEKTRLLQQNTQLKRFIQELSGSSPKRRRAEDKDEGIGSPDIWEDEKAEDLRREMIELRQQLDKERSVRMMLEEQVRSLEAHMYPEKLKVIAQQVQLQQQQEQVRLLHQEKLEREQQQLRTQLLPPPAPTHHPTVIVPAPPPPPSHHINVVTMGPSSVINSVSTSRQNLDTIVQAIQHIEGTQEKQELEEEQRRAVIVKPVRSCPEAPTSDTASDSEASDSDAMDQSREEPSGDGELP
inactive: [1] -0.037 | [2] 0.135 | [3] 0.133 | [4] -0.066 | [6] 0.156 | [7] -0.108 | [8] -0.106 | [9] -0.097 | [10] -0.096

TTLL12 (UniProt V9GY16)
inactive: [1] 0.003 | [2] 0.177 | [3] 0.077 | [4] -0.095 | [6] -0.174 | [7] 0.146

TUT4 (UniProt Q5TAX3)
UniProt Q5TAX3, sequence (Q5TAX3 whole entry, looked up): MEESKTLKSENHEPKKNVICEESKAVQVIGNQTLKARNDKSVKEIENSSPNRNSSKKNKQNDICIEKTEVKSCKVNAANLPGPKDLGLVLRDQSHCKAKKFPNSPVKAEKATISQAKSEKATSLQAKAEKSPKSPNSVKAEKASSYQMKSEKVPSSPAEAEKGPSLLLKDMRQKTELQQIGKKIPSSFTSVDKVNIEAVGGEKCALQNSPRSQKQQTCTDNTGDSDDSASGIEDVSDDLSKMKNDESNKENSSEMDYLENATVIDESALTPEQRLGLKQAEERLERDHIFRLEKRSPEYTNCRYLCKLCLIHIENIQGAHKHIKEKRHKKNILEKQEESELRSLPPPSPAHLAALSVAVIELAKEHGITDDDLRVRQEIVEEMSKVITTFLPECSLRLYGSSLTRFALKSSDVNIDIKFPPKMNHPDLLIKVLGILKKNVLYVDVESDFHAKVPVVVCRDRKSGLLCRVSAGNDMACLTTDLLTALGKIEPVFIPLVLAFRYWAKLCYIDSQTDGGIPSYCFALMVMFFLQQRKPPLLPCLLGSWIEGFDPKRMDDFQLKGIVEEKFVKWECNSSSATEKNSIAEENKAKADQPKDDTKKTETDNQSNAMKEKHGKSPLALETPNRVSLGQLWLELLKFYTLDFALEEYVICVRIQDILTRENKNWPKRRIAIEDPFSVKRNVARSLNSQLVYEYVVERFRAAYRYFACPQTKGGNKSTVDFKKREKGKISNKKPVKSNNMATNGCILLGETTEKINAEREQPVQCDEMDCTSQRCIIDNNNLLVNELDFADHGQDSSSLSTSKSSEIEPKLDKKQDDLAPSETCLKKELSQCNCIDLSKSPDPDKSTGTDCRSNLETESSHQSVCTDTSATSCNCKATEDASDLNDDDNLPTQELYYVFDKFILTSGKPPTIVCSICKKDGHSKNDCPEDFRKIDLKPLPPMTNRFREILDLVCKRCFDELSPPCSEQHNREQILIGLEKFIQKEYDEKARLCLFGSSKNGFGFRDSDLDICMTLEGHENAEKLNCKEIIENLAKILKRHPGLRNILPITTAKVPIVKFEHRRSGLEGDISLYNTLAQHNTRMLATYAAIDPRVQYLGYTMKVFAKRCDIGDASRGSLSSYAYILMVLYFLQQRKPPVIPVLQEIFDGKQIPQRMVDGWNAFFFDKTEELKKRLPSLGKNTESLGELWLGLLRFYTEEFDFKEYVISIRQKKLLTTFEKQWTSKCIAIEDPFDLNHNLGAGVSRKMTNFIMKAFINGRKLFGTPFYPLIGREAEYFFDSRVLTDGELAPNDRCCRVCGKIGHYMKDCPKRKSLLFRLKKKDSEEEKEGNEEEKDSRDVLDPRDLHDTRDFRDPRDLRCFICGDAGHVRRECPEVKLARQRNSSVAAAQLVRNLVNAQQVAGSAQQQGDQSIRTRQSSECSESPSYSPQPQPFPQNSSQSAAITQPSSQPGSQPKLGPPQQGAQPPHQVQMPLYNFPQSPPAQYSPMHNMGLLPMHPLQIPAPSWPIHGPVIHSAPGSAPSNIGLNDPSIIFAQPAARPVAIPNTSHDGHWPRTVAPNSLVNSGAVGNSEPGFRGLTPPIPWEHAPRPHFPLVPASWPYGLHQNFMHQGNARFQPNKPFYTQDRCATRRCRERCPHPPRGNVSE
inactive: [1] -0.022 | [2] -0.1 | [3] -0.001 | [4] 0.002 | [5] 0.039 | [6] 0.059 | [7] 0.125 | [8] 0.01 | [9] -0.014 | [10] -0.007

TMEM177 (UniProt Q53S58)
UniProt Q53S58, sequence (Q53S58 whole entry, looked up): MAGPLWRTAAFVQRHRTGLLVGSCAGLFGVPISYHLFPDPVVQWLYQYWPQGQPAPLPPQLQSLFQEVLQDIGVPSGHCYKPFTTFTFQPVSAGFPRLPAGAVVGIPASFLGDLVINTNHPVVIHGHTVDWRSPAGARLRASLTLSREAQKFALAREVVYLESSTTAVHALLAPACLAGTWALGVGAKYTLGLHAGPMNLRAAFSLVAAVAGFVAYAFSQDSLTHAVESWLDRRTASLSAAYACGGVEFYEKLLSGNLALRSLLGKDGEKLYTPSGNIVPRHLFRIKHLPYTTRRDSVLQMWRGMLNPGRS
inactive: [1] 0.042 | [2] 0.05 | [3] 0.075 | [4] -0.009 | [6] 0.019 | [7] 0.153 | [9] 0.002

TUBAL3 (UniProt A6NHL2)
inactive: [1] -0.276 | [2] 0.109 | [3] -0.179 | [4] -0.093 | [5] 0.039 | [6] 0.03 | [7] 0.032 | [8] 0.135 | [9] 0.088 | [10] -0.057

TPM3 isoform 3 (UniProt P06753)
UniProt P06753, sequence (P06753 whole entry, looked up): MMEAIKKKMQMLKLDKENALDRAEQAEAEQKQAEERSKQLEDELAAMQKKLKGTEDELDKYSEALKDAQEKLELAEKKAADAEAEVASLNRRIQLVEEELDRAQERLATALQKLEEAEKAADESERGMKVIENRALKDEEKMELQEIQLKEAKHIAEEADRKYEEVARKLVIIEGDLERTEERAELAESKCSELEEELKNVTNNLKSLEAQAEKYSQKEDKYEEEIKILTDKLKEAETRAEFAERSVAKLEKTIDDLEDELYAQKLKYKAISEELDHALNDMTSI
inactive: [1] -0.202 | [2] -0.049 | [3] 0.028 | [4] 0.074 | [5] -0.137 | [6] -0.014 | [7] -0.039 | [9] -0.001

TJP1 (UniProt G3V1L9)
inactive: [1] -0.09 | [2] -0.042 | [3] 0.124 | [4] 0.241 | [5] 0.119 | [8] -0.079 | [10] -0.215

TXNIP (UniProt Q9H3M7)
inactive: [1] 0.017 | [2] -0.021 | [3] 0.037 | [4] 0.042 | [5] 0.046 | [6] 0.011 | [7] 0.067 | [8] -0.015 | [10] -0.004

TPM4 (UniProt P67936)
UniProt P67936, sequence (P67936 whole entry, looked up): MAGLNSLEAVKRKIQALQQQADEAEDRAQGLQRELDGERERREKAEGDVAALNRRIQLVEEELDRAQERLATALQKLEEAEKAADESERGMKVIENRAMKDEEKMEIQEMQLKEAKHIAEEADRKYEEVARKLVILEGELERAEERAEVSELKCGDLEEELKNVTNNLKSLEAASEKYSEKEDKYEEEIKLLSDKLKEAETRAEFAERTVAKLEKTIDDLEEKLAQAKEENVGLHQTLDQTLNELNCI
inactive: [1] -0.016 | [2] 0.074 | [3] -0.021 | [4] 0.019 | [5] 0.022 | [6] 0.028 | [7] -0.028 | [8] -0.105 | [9] 0.012 | [10] 0.033

TGOLN2 isoform 7 (UniProt O43493)
UniProt O43493, sequence (O43493 whole entry, looked up): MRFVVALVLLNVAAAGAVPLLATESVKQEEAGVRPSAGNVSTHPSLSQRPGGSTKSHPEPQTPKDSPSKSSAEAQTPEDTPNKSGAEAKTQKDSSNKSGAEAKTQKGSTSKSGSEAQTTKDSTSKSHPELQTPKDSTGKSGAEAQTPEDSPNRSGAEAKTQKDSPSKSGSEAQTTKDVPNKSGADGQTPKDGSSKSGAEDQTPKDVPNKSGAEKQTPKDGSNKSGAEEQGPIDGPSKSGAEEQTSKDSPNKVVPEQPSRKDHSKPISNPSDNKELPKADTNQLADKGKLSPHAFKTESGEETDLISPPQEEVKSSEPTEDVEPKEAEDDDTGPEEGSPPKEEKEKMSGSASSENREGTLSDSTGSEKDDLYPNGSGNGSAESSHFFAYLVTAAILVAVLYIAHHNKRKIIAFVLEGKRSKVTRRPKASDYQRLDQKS
inactive: [1] -0.053 | [2] 0.003 | [3] -0.052 | [4] 0.005 | [5] 0.045 | [6] 0.014 | [7] -0.031 | [8] -0.059 | [9] 0.02 | [10] -0.048

TK1 (UniProt K7ERV3)
inactive: [1] -0.028 | [2] 0.118 | [3] -0.002 | [4] -0.024 | [5] 0.121 | [6] -0.199 | [7] 0.006 | [8] -0.283 | [10] 0.214

TMPO (UniProt P42166)
inactive: [1] -0.196 | [2] -0.145 | [3] 0.002 | [4] 0.028 | [5] -0.003 | [6] 0.011 | [7] 0.174 | [8] -0.024 | [9] 0.012 | [10] 0.011

TTMP isoform 3 (UniProt Q5BVD1)
inactive: [1] -0.347 | [2] 0.24 | [3] -0.105 | [4] -0.088 | [5] 0.36 | [6] -0.06 | [7] 0.06 | [8] 0.119 | [9] 0.129 | [10] 0.02

UCHL5 isoform 3 (UniProt Q9Y5K5)
inactive: [1] -0.009 | [2] -0.063 | [3] 0.008 | [4] -0.024 | [5] -0.011 | [6] -0.004 | [7] 0.088 | [8] -0.026 | [9] -0.012 | [10] -0.014

TMEM199 (UniProt Q8N511)
inactive: [1] -0.032 | [2] 0.097 | [3] -0.035 | [4] -0.023 | [5] -0.001 | [6] -0.011 | [7] -0.093 | [8] 0 | [9] -0.007 | [10] 0.001

UBE3C (UniProt Q15386)
inactive: [1] 0 | [2] -0.084 | [3] 0.023 | [4] 0.033 | [5] 0.024 | [6] 0.076 | [7] -0.145 | [8] 0.022 | [9] 0 | [10] -0.026
